Where “and” joins values, the source holds several entries; their conditions need not be identical. Equal entries are not always repeated. Records with an inconclusive call do not appear. Some structures have more than one record in an assay (separate samples or runs), and their calls can disagree. Calls of active or inactive are those of the source. How the source made its calls, unless noted: active means hit-call score of the fitted dose curve at least 0.9, where 1 is the maximum; inactive means score below 0.9.
How the values were obtained:
[1] = CCTE_Shafer_MEA_dev_mutual_information_norm: CCTE's Neural Network Formation Assay for Mutual Information Normalization, Shafer Lab (AID 2284091);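 on AC50: mutual information between electrodes summarised as area under curve across four recording days; potency is for a decrease in mutual information relative to DMSO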
How it was run: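 Exposure of primary rat cortical neurons began at plating and ran to DIV 12, with full media and treatment renewal after DIV 5 and 9 recordings. Mutual information AUC (DIV 5–12) was analysed for loss versus DMSO.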

[2] = CCTE_Shafer_MEA_dev_correlation_coefficient_mean: CCTE's Neural Network Formation Assay for Mean Correlation Coefficient, Shafer Lab (AID 2284093);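 on AC50: well mean pairwise spike train correlation integrated as AUC over recording days 5 to 12; potency fitted for loss of correlation relative to DMSO vehicle wells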
How it was run: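 Rat cortical cultures, 1.5 x 10^5 cells/well, dosed from day 0 for 12 days. Spontaneous spikes recorded DIV 5/7/9/12; electrode-pair correlation coefficients averaged, AUC taken. Fit in loss direction vs DMSO.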

[3] = CCTE_Mundy_HCI_Cortical_Synap_Neur_Matur_NeuriteSpotCountPerNeuriteLength: CCTE's Synaptogenesis and Neurite Maturation Assay in rat cortical cells for Neurite Spot Count per Neurite Length, Mundy Lab (AID 2284210)
How it was run: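 Neurite-associated synapse density (synaptophysin puncta per unit neurite length) is measured by fluorescence high-content imaging in rat cortical cultures treated from DIV 7 and fixed at DIV 12, with DMSO as negative control.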

[4] = CCTE_Mundy_HCI_Cortical_Synap_Neur_Matur_BPCount: CCTE's Synaptogenesis and Neurite Maturation Assay in rat cortical cells for Branch Point Count, Mundy Lab (AID 2284211)
How it was run: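 HCI read-out of branch points from MAP2/synaptophysin/Hoechst immunofluorescence; rat cortical cultures, AraC DIV 5, dosing DIV 7, fixed DIV 12; fit in positive direction vs DMSO baseline.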

[5] = CCTE_Mundy_HCI_Cortical_NOG_NeuriteCount: CCTE's Neurite Outgrowth Assay in rat cortical cells for Neurite Count, Mundy Lab (AID 2284212);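 further: cells fixed about two days after chemical exposure began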
How it was run: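 Rat cortical primary cells; compound added 2 h post-plating, 1/10 dilution of working solution. Anti-betaIII-tubulin/AF488 ICC; ArrayScan neurite count vs DMSO.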

[6] = CCTE_Mundy_HCI_Cortical_NOG_NeuriteLength: CCTE's Neurite Outgrowth Assay in rat cortical cells for Neurite Length, Mundy Lab (AID 2284213);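 on AC50: neurites imaged about 48 to 50 h after chemical exposure began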
How it was run: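 First, rat primary cortical cells were plated and, 2 h later, given test chemical as a 1/10 dilution. Finally, βIII-tubulin immunostaining enabled automated imaging of neurite length.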

[7] = CCTE_Mundy_HCI_Cortical_Synap_Neur_Matur_NeuriteLength: CCTE's Synaptogenesis and Neurite Maturation Assay in rat cortical cells for Neurite Length, Mundy Lab (AID 2284214)
How it was run: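 Cultures of rat primary cortical cells received chemical at DIV 7 and were fixed at DIV 12, after glial arrest with AraC at DIV 5. Neurite length was measured by automated imaging of MAP2 immunofluorescence.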

[8] = CCTE_Mundy_HCI_Cortical_Synap_Neur_Matur_NeuriteSpotCountPerNeuron: CCTE's Synaptogenesis and Neurite Maturation Assay in rat cortical cells for Neurite Spot Count per Neuron Count, Mundy Lab (AID 2284215)
How it was run: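 Rat primary cortical cells received AraC at DIV 5, then chemicals with a media change at DIV 7, and were fixed at DIV 12. Synaptophysin puncta on MAP2-stained neurites per neuron were counted by high-content imaging, fitted relative to DMSO.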

[9] = CCTE_Mundy_HCI_Cortical_Synap_Neur_Matur_SynapseCount: CCTE's Synaptogenesis and Neurite Maturation Assay in rat cortical cells for Synapse Count, Mundy Lab (AID 2284218)
How it was run: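 Cells were plated, allowed 2 hr to attach, treated with AraC at DIV 5, then exposed to chemicals from DIV 7 until DIV 12. After fixation and MAP2/synaptophysin immunolabelling, synapses per neuron were quantified by automated imaging against DMSO.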

[10] = CCTE_Mundy_HCI_hN2_NOG_NeuriteCount: CCTE's Neurite Outgrowth Assay in human hN2 cells for Neurite Count, Mundy Lab (AID 2284219; active means hit-call score of the fitted dose curve at least 0.9, where 1 is the maximum)
How it was run: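 In this morphology assay, hNP1-derived neurons received test chemical 2 h post-plating and were fixed two days later in warm paraformaldehyde/sucrose containing Hoechst 33342. Neurites, labelled by rabbit anti-βIII-tubulin (1:800) and Alexa Fluor-488 (1:500), were counted automatically.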

[11] = CCTE_Mundy_HCI_hN2_NOG_NeuriteLength: CCTE's Neurite Outgrowth Assay in human hN2 cells for Neurite Length, Mundy Lab (AID 2284220; active means hit-call score of the fitted dose curve at least 0.9, where 1 is the maximum)
How it was run: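 Using βIII-tubulin immunofluorescence and Hoechst nuclear counterstain, this component quantifies neurite length in hNP1-derived neurons.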

[12] = CCTE_Mundy_HCI_hN2_NOG_NeuronCount: CCTE's Neurite Outgrowth Assay in human hN2 cells for Neuron Count, Mundy Lab (AID 2284221; active means hit-call score of the fitted dose curve at least 0.9, where 1 is the maximum)
How it was run: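 Read-out is the number of betaIII-tubulin-positive neurons imaged by automated high-content analysis, with DMSO as negative control.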

[13] = CCTE_Mundy_HCI_Cortical_Synap_Neur_Matur_CellBodySpotCount: CCTE's Synaptogenesis and Neurite Maturation Assay in rat cortical cells for Cell Body Spot Count, Mundy Lab (AID 2284223)
How it was run: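 Rat primary cortical cultures received AraC at DIV 5 to arrest glia, were dosed with chemical at DIV 7 with media change, and were fixed at DIV 12 (288.33 h). Synaptophysin puncta on MAP2-positive cell bodies per neuron were counted by high-content imaging versus DMSO.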

[14] = CCTE_Mundy_HCI_hNP1_Pro_ResponderAvgInten: CCTE's Proliferation Assay in human neuroprogenitor cells, Mundy Lab (AID 2284224; active means hit-call score of the fitted dose curve at least 0.9, where 1 is the maximum;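 further: human neural progenitor cells hNP1 derived from WA09 embryonic stem cells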)
How it was run: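 Human neuroprogenitors (hNP1, WA09 lineage) receive test chemical after 40 to 44 hours of attachment. A four-hour BrdU pulse begins twenty hours later, followed by fixation and high content imaging; signal is referenced to DMSO controls.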

[15] = UKN2_HCS_IMR90_neural_migration: University of Konstanz (UKN) Leist Lab Neural Crest Cell Migration Assay in human induced IMR90 Pluripotent Stem Cells (UKN2) (AID 2284204); conditions: actives raise or lower the signal
How it was run: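 Using a 96-well stopper format with PLO/laminin/fibronectin coating, neural crest cells from iPSC migrate in cytokine-supplemented N2-S medium; after 24 h, chemicals are applied for a further 24 h, then cells are imaged after dye staining.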

[16] = IUF_NPC1b_proliferation_BrdU_72hr: Leibniz Research Institute for Environmental Medicine (IUF) 72-hour Neural Progenitor Cell Bromodeoxyuridine (BrdU) Proliferation Assay (NPC1b) (AID 2284207)
How it was run: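 Neural progenitor spheres of human fetal origin are treated for three days; BrdU added for the last 16 h is quantified by luminescence ELISA, with DMSO as baseline and EGF/FGF omission as positive control.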

[17] = IUF_NPC1a_proliferation_area_72hr: Leibniz Research Institute for Environmental Medicine (IUF) 72-hour Neural Progenitor Cell Proliferation Area Assay (NPC1a) (AID 2284208)
How it was run: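 Read-out: increase in sphere area over 72 h by automated phase-contrast imaging, fitted in positive direction versus DMSO baseline. One hNPC sphere (0.25-0.35 mm) per well in EGF/FGF medium; growth-factor withdrawal served as positive control.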

[18] = IUF_NPC1_viability_72hr: Viability Assessment at 72 hours in the Leibniz Research Institute for Environmental Medicine (IUF) Neural Progenitor Cell Proliferation Assay (NPC1) (AID 2284209)
How it was run: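 Spheres of primary human neural progenitors were plated singly in proliferation medium and treated for 72 h. Mitochondrial reduction of resazurin was then measured by fluorescence and analysed against DMSO controls.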

[19] = UKN4_HCS_LUHMES_neurite_outgrowth: University of Konstanz (UKN) Leist Lab Neurite Outgrowth Assay in human LUHMES cells (UKN4) (AID 2284206); conditions: actives raise or lower the signal
How it was run: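 Human LUHMES cells were differentiated for two days, replated and treated with chemicals for 24 h. Neurite outgrowth was quantified as calcein-stained neurite area by HCS imaging, fitted bidirectionally relative to DMSO.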

Measured: AC50

CCOP(=S)(OCC)Oc1ccc2c(C)c(Cl)c(=O)oc2c1
inactive: [3] | [8] | [9] | [13] | [14]
active: [1] 21.9 µM | [2] 41.6 µM | [4] 50 µM | [5] 89.6 µM | [6] 84.7 µM | [7] 50 µM | [10] 22.1 µM | [11] 18.6 µM | [12] 18.9 µM

CCOP(=S)(OCC)OC(Cl)C(Cl)(Cl)Cl (stereo not drawn)
inactive: [15] | [17] | [18] | [3] | [13]
active: [1] 15.9 µM and 18 µM | [2] 21.2 µM and 17.8 µM | [16] 1.35 µM | [3] 16.5 µM | [4] 70.5 µM and 13.3 µM | [5] 75.7 µM and 31.8 µM | [6] 66.9 µM and 32.2 µM | [7] 85.1 µM and 12.1 µM | [8] 83.9 µM and 16.2 µM | [9] 85.8 µM and 15.9 µM | [13] 16.7 µM | [14] 50 µM and 75.1 µM

CC(C)N(C(=O)SCC(Cl)=C(Cl)Cl)C(C)C
inactive: [16] | [17] | [18] | [4] | [5] | [6]
active: [1] 15 µM | [2] 15 µM | [19] 15.9 µM | [3] 25 µM | [7] 15 µM | [8] 23.6 µM | [9] 23.7 µM | [13] 24.1 µM

CCOC(=O)CC(SP(=O)(OC)OC)C(=O)OCC (stereo not drawn)
active: [18] 1.06 µM
inactive: [1] | [2] | [15] | [19] | [16] | [17] | [3] | [4] | [5] | [6] | [7] | [8] | [9] | [10] | [11] | [13]

COP(=O)(OC)C(O)C(Cl)(Cl)Cl (stereo not drawn)
inactive: [16] | [17] | [18] | [3] | [5] | [6]
active: [1] 18.4 µM and 3.54 µM | [2] 31.7 µM and 15 µM | [4] 26.8 µM | [7] 36.9 µM | [8] 50 µM | [9] 50 µM | [14] 50 µM

O=[N+]([O-])c1cc(C(F)(F)F)c(Cl)c([N+](=O)[O-])c1Nc1ncc(C(F)(F)F)cc1Cl
active: [1] 0.328 µM | [2] 0.65 µM | [15] 638 nM | [17] 7.56 µM | [18] 9.47 µM | [3] 1.06 µM | [4] 0.934 µM | [5] 1.44 µM | [6] 0.8 µM | [7] 0.924 µM | [8] 0.94 µM | [9] 1.06 µM | [13] 1.9 µM | [14] 1.89 µM
inactive: [16]

CCOP(=O)(SC(C)CC)N1CCSC1=O (stereo not drawn)
inactive: [1] | [2] | [3] | [4] | [5] | [6] | [7] | [8] | [9] | [10] | [11] | [12] | [13]
